According to the supplement of paper PMC8728848:
Many of the other results were omitted from the sample, so the strongest signals are more common in it than they were.

What was measured:
Assay in all cases: glycan array binding signal (z-score within array); higher = stronger binding
Details in all cases: glycan notation: IUPAC condensed, linker removed
GalNAc(b1-3)GlcNAc = target: GalNAc(b1-3)GlcNAc
How it was run: (§1)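 Glycan array binding is given as a within-array Z-score, which can be read as non-binding when negative. The arrays, 3228 of them, came from the Consortium for Functional Glycomics database and were retained only where the protein sequence was available. Z-scores were averaged across arrays of the same protein sequence at different concentrations or buffers and across linkers.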

Glc(a1-4)Glc = target: Glc(a1-4)Glc
How it was run: as §1

GlcA(b1-3)Gal = target: GlcA(b1-3)Gal
How it was run: as §1

[1] = target: GlcNAc(b1-2)Man(a1-3)[GlcNAc(b1-4)][GlcNAc(b1-2)Man(a1-6)]Man(b1-4)GlcNAc(b1-4)[Fuc(a1-6)]GlcNAc
How it was run: as §1

[2] = target: GlcNAc(b1-2)[GlcNAc(b1-4)]Man(a1-3)[GlcNAc(b1-4)][GlcNAc(b1-2)[GlcNAc(b1-6)]Man(a1-6)]Man(b1-4)GlcNAc(b1-4)GlcNAc
How it was run: as §1

[3] = target: GlcNAc(b1-3)Gal(b1-4)GlcNAc(b1-3)Gal(b1-4)GlcNAc(b1-3)Gal(b1-4)GlcNAc(b1-2)[GlcNAc(b1-3)Gal(b1-4)GlcNAc(b1-3)Gal(b1-4)GlcNAc(b1-3)Gal(b1-4)GlcNAc(b1-6)]Man(a1-6)[GlcNAc(b1-3)Gal(b1-4)GlcNAc(b1-3)Gal(b1-4)GlcNAc(b1-3)Gal(b1-4)GlcNAc(b1-2)Man(a1-3)]Man(b1-4)GlcNAc(b1-4)[Fuc(a1-6)]GlcNAc
How it was run: as §1

[4] = target: GlcNAc(b1-3)Gal(b1-4)GlcNAc(b1-3)[GlcNAc(b1-3)Gal(b1-4)GlcNAc(b1-3)]GalNAc
How it was run: as §1

[5] = target: GlcNAc(b1-3)Gal(b1-4)GlcNAc(b1-6)[Gal(b1-3)]GalNAc
How it was run: as §1

GlcNAc(b1-3)Man = target: GlcNAc(b1-3)Man
How it was run: as §1

[6] = target: GlcNAc(b1-4)GlcNAc(b1-4)GlcNAc
How it was run: as §1

Kdn(a2-6)Gal(b1-4)GlcNAc = target: Kdn(a2-6)Gal(b1-4)GlcNAc
How it was run: as §1

[7] = target: Neu5Ac(a2-3)Gal(b1-3)GlcNAc(b1-3)Gal(b1-3)GlcNAc
How it was run: as §1

[8] = target: Neu5Ac(a2-3)Gal(b1-3)GlcNAc(b1-3)Gal(b1-4)GlcNAc
How it was run: as §1

[9] = target: Neu5Ac(a2-3)Gal(b1-3)[Fuc(a1-4)]GlcNAc(b1-3)Gal(b1-4)[Fuc(a1-3)]GlcNAc
How it was run: as §1

[10] = target: Neu5Ac(a2-3)Gal(b1-4)GlcNAc(b1-2)[Neu5Ac(a2-3)Gal(b1-4)GlcNAc(b1-6)]Man(a1-6)[Neu5Ac(a2-3)Gal(b1-4)GlcNAc(b1-2)Man(a1-3)]Man(b1-4)GlcNAc(b1-4)GlcNAc
How it was run: as §1

[11] = target: Neu5Ac(a2-3)Gal(b1-4)GlcNAc(b1-2)[Neu5Ac(a2-3)Gal(b1-4)GlcNAc(b1-6)]Man(a1-6)[Neu5Ac(a2-3)Gal(b1-4)GlcNAc(b1-2)Man(a1-3)][GlcNAc(b1-4)]Man(b1-4)GlcNAc(b1-4)GlcNAc
How it was run: as §1

[12] = target: Neu5Ac(a2-3)Gal(b1-4)GlcNAc(b1-3)Gal(b1-4)GlcNAc(b1-3)Gal(b1-4)GlcNAc
How it was run: as §1

[13] = target: Neu5Ac(a2-3)Gal(b1-4)GlcNAc(b1-6)GalNAc
How it was run: as §1

[14] = target: Neu5Ac(a2-3)Gal(b1-4)GlcNAc(b1-6)[Gal(b1-3)]GalNAc
How it was run: as §1

[15] = target: Neu5Ac(a2-6)Gal(b1-4)GlcNAc(b1-2)Man(a1-3)[Neu5Ac(a2-6)Gal(b1-4)GlcNAc(b1-2)Man(a1-6)]Man(b1-4)GlcNAc(b1-4)GlcNAc
How it was run: as §1

[16] = target: Neu5Ac(a2-6)Gal(b1-4)GlcNAc(b1-2)Man(a1-6)[Gal(b1-4)GlcNAc(b1-2)Man(a1-3)]Man(b1-4)GlcNAc(b1-4)GlcNAc
How it was run: as §1

[17] = target: Neu5Ac(a2-6)Gal(b1-4)GlcNAc(b1-3)Gal(b1-4)GlcNAc(b1-3)Gal(b1-4)GlcNAc(b1-2)Man(a1-3)[Neu5Ac(a2-6)Gal(b1-4)GlcNAc(b1-3)Gal(b1-4)GlcNAc(b1-3)Gal(b1-4)GlcNAc(b1-2)Man(a1-6)]GalNAc
How it was run: as §1

[18] = target: Neu5Ac(a2-6)Gal(b1-4)GlcNAc(b1-6)[Gal(b1-3)GlcNAc(b1-3)]Gal(b1-4)Glc
How it was run: as §1

[19] = target: Neu5Ac(a2-6)GalNAc(b1-4)GlcNAc6S
How it was run: as §1

[20] = target: Neu5Ac(a2-8)Neu5Ac(a2-3)Gal(b1-3)GalNAc(b1-4)[Neu5Ac(a2-3)]Gal(b1-4)Glc
How it was run: as §1

[21] = target: Neu5Ac(a2-8)Neu5Ac(a2-8)Neu5Ac(a2-3)[GalNAc(b1-4)]Gal(b1-4)Glc
How it was run: as §1

[22] = target: Neu5Ac9Ac(a2-6)Gal(b1-4)GlcNAc
How it was run: as §1

[23] = target: Neu5Gc(a2-6)Gal(b1-4)GlcNAc
How it was run: as §1

[24] = target: Neu5Gc(a2-8)Neu5Gc(a2-3)Gal(b1-4)GlcNAc(b1-3)Gal(b1-4)GlcNAc
How it was run: as §1

B1: Gal 4 (Mus musculus), P56470 (protein)
chain: MAYVPAPGYQPTYNPTLPYYQPIPGGLNVGMSVYIQGVASEHMKRFFVNFVVGQDPGSDVAFHFNPRFDGWDKVVFNTLQGGKWGSEERKRSMPFKKGAAFELVFIVLAEHYKVVVNGNPFYEYGHRLPLQMVTHLQVDGDLQLQSINFIGGQPLRPQGPPMMPPYPGPGHCHQQLNSLPTMEGPPTFNPPVPYFGRLQGGLTARRTIIIKGYVPPTGKSFAINFKVGSSGDIALHINPRMGNGTVVRNSLLNGSWGSEEKKITHNPFGPGQFFDLSIRCGLDRFKVYANGQHLFDFAHRLSAFQRVDTLEIQGDVTLSYVQI
glycan array binding signal (z-score) (GalNAc(b1-3)GlcNAc): -0.272 | glycan array binding signal (z-score) (Glc(a1-4)Glc): -0.244 | glycan array binding signal (z-score) (GlcA(b1-3)Gal): -0.24 | glycan array binding signal (z-score) [1]: -0.278 | glycan array binding signal (z-score) [2]: -0.23 | glycan array binding signal (z-score) [3]: -0.244 | glycan array binding signal (z-score) [4]: -0.255 | glycan array binding signal (z-score) [5]: -0.174 | glycan array binding signal (z-score) (GlcNAc(b1-3)Man): -0.218 | glycan array binding signal (z-score) [6]: -0.23 | glycan array binding signal (z-score) (Kdn(a2-6)Gal(b1-4)GlcNAc): -0.242 | glycan array binding signal (z-score) [7]: 0.107 | glycan array binding signal (z-score) [8]: -0.205 | glycan array binding signal (z-score) [9]: -0.234 | glycan array binding signal (z-score) [10]: -0.196 | glycan array binding signal (z-score) [11]: -0.338 | glycan array binding signal (z-score) [12]: -0.231 | glycan array binding signal (z-score) [13]: -0.314 | glycan array binding signal (z-score) [14]: -0.228 | glycan array binding signal (z-score) [15]: -0.226 | glycan array binding signal (z-score) [16]: -0.196 | glycan array binding signal (z-score) [17]: -0.294 | glycan array binding signal (z-score) [18]: -0.295 | glycan array binding signal (z-score) [19]: -0.293 | glycan array binding signal (z-score) [20]: -0.247 | glycan array binding signal (z-score) [21]: -0.227 | glycan array binding signal (z-score) [22]: -0.232 | glycan array binding signal (z-score) [23]: -0.231 | glycan array binding signal (z-score) [24]: -0.309
